Screens (PubChem)
KB-3-1 cytotox: kills parental KB-3-1 adenocarcinoma cells; KB-3-1 viability, CellTiter-Glo ATP luminescence, 72 h; Potency, µM (doses to about 46.1 µM), actives largely listed as cytotoxic; 400,000 compounds, 1.4% hits; AID 1347075; note: nearly all actives have a fitted effect of over 60% in size
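Here the drug-naive KB-3-1 line serves as comparator for MDR sub-line selectivity; cells received compound titrations, 72 h at 37 °C, then CellTiter-Glo readout.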
KB-V1 MDR tox: KB-V1 MDR subline cytotoxicity; KB-V1 MDR cells viability, CellTiter-Glo, 72 h; Potency, µM (series often up to 46.1 µM), actives largely listed as cytotoxic; 400,000 compounds, 3.4% hits; note: nearly all actives have a fitted effect of over 60% in size
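KB-V1, DMEM (no phenol red) + 10% FBS; cpd pin-transferred, titration series; 72 h, 37 degrees C; CellTiter-Glo, luminescence. Data normalized, curve-fit.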
HT1080 IDH1KD tx: kills HT-1080 cells with IDH1 knockdown; Potency, µM (titrated, usually from 46.1 µM), actives largely listed as cytotoxic; 360,000 compounds, 2% hits; AID 686971; HT-1080 IDH1 knockdown viability, ATP luminescence, 48 h
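Cytotoxicity counter-line: IDH1KD HT-1080, 48 h, CellTiter-Glo. Curves classed by r2, magnitude and activity.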
DT40 TDP1 no CPT: qHTS for Inhibitors of human tyrosyl-DNA phosphodiesterase 1 (TDP1): qHTS in cells in absence of CPT. DT40 Tdp1-/- hTDP1 cells, no CPT, ATP luminescence, 48 h. 420,000 compounds, 15% hits. AID 686978, 2013. Potency, µM (top dose mostly 46.2 µM), most hits filed as inhibitors; note: nearly all actives have a fitted effect of over 55% in size
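Compound effects on proliferation are scored in DT40 Tdp1-/-;hTDP1 cells in the absence of CPT. ATP levels (CellTiter-Glo luminescence) are recorded after a ≥48 hr, 37 °C incubation.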
DT40 TDP1 CPT: growth inhibition of DT40 Tdp1-/-;hTDP1 cells with camptothecin (screen for TDP1 inhibitors); 420,000 compounds, 12% hits; Potency, µM (highest dose often 46.2 µM), hits mostly inhibitors; AID 686979; chicken DT40 Tdp1-/-;hTDP1 cells + 20 nM CPT, ATP luminescence, 48 h; note: nearly all actives have a fitted effect of over 55% in size
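Chicken DT40 Tdp1-/- cells stably complemented with human TDP1 were seeded at 400 cells/well in medium containing 20 nM camptothecin, exposed to pin-transferred compounds, and grown at 37 °C for at least 48 hr. Viability was read as ATP luminescence.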
HT1080-NT tox: kills 2HG-producing HT-1080-NT fibrosarcoma cells | HT-1080-NT fibrosarcoma viability, CellTiter-Glo ATP luminescence, 48 h | Potency, µM (titrated, usually from 46.1 µM), most hits filed as cytotoxic | 360,000 compounds, 1.6% hits;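 note: NT is the 2HG producing partner of a matched IDH1 knockdown line; nearly all actives have a fitted effect of over 55% in size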
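Toxicity toward the 2HG-producing NT line was scored as %Activity, normalised to DMSO and no-cell wells, from CellTiter-Glo luminescence after 48 hours' treatment.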
Hits are given with their value; . = inactive; ? = inconclusive; / = no result given; [ ] = another dose, or the depositor's remark. Hits are enriched below; roughly 19% of the tested compounds scored in any of these assays. Calls come from the whole dose curve; as a rule, active = well fitted curve in the direction sought with a large enough effect; inconclusive = small, poorly fitted or top-dose-only effect, or another doubt; inactive = no such curve, though single readings can be large; an effect the other way counts as inactive or inconclusive.

SMILES	KB-3-1 cytotox	KB-V1 MDR tox	HT1080 IDH1KD tx	DT40 TDP1 no CPT	DT40 TDP1 CPT	HT1080-NT tox
COc1ccccc1OCC(=O)N(Cc1nc(-c2ccc(Cl)cc2)no1)C(C)C	.	?	.	16µM	?	.
CC1CCN(C(c2ccc(F)cc2)c2sc3nc(-c4ccco4)nn3c2O)CC1 (configuration not stated)	.	.	/	.	.	/
CC1CCc2c(sc(Nc3nc4c(F)cccc4s3)c2C(N)=O)C1 (configuration not stated)	.	.	?	16µM	?	?
CCSc1nc2c([nH]c3ccccc32)c(=O)n1C	.	.	.	.	.	.
O=C(CSc1nnc2c(n1)[nH]c1ccc(S(=O)(=O)N3CCOCC3)cc12)Nc1ccccc1Cl	.	.	.	.	?	.
Cc1ccc(C(CNS(=O)(=O)c2ccc([N+](=O)[O-])cc2)N2CCN(C)CC2)cc1 (configuration not stated)	.	.	.	?	.	.
CCCC(=O)N1CCCC1(C)C(=O)NCc1ccc(SC)cc1 (configuration not stated)	.	.	.	.	.	.
CCOc1ccc2cc(S(=O)(=O)N3CCN(C)CC3)ccc2c1	.	.	.	23µM	?	.
O=C(NC(=S)Nc1ccccc1N1CCCCC1)c1ccc(-c2cccc([N+](=O)[O-])c2)o1	.	.	.	23.1µM	?	.
Cc1ccc(S(=O)(=O)c2cnc(SCC(=O)Nc3ccc4c(c3)OCCO4)[nH]c2=O)cc1	.	.	/	/	/	/
Cc1ccc(C2C=CC(C#N)=CN2Cc2ccccc2)cc1 (configuration not stated)	.	.	.	?	23µM	.
COc1ccc(NC(=O)C2CCCN(S(C)(=O)=O)C2)cc1OC (configuration not stated)	.	.	.	.	.	.
O=C(c1ccc2c(c1)OCO2)N1CCOc2ccc(CN3CCC(Oc4cccnc4)CC3)cc2C1	/	/	/	.	.[9.04 µM]	/
O=C(NC1CCCCC1)C(c1cccc2ccccc12)n1c(=O)c(-c2cc3ccccc3[nH]2)nc2ccccc21 (configuration not stated)	.	.	18.4µM	13µM	?	20.6µM
O=C(Nc1ccc(CN2CCOCC2)cc1)c1cc(Br)ccc1Cl	.	.	.	?	.	.
Cc1cccc(-n2ncc3c2CCCC3NC(=O)CCc2ccncc2)c1C (configuration not stated)	?	.	.	6.51µM	11.6µM	.
COCCNC(=O)c1c(N)n(CCC2=CCCCC2)c2nc3ccccc3nc12	?	?	.	25.9µM	?	.
Cc1ccc(C(O)Cn2nc(C)cc2C)cc1 (configuration not stated)	.	.	.	?	?	.
CCOc1ccccc1NC(=S)N(Cc1cc2ccc(C)cc2[nH]c1=O)CC1CCCN1CC (configuration not stated)	13µM	.	.	26µM	21µM	?
COc1ccc(CNC(=O)CCC(=O)Nc2nnc(C(F)(F)F)s2)cc1	.	.	.	.	.	.
C#CCN(CC(=O)OCC)S(=O)(=O)CCNC1CC1	.	.	.	.	.	.
CCOC(=O)c1cc[nH]c1C	.	.	.	.	.	.
